# Reference: PubChem BioAssay AID588458 (Sanford-Burnham Center for Chemical Genomics, 2011)
# Among all 360,000 compounds or so, about 3,000 (0.83%) were called active. No stated cut-off is given here; in the data, active means inhibition above about 50%; inactive means the rest. This excerpt belongs to a sample that is enriched for actives.
# Target: DNA (cytosine-5)-methyltransferase 1 (Homo sapiens) (UniProt P26358)
# Experiment: human DNMT1 methyltransferase inhibitors, primary screen, biochemical, molecular beacon, fluorescence, HinP1I cleavage, uHTS (AID 588458)
# Conditions: at 10 µM, active compounds read high
# DNA (cytosine-5)-methyltransferase 1 (Homo sapiens), sequence (P26358 504-1616 limits assumed): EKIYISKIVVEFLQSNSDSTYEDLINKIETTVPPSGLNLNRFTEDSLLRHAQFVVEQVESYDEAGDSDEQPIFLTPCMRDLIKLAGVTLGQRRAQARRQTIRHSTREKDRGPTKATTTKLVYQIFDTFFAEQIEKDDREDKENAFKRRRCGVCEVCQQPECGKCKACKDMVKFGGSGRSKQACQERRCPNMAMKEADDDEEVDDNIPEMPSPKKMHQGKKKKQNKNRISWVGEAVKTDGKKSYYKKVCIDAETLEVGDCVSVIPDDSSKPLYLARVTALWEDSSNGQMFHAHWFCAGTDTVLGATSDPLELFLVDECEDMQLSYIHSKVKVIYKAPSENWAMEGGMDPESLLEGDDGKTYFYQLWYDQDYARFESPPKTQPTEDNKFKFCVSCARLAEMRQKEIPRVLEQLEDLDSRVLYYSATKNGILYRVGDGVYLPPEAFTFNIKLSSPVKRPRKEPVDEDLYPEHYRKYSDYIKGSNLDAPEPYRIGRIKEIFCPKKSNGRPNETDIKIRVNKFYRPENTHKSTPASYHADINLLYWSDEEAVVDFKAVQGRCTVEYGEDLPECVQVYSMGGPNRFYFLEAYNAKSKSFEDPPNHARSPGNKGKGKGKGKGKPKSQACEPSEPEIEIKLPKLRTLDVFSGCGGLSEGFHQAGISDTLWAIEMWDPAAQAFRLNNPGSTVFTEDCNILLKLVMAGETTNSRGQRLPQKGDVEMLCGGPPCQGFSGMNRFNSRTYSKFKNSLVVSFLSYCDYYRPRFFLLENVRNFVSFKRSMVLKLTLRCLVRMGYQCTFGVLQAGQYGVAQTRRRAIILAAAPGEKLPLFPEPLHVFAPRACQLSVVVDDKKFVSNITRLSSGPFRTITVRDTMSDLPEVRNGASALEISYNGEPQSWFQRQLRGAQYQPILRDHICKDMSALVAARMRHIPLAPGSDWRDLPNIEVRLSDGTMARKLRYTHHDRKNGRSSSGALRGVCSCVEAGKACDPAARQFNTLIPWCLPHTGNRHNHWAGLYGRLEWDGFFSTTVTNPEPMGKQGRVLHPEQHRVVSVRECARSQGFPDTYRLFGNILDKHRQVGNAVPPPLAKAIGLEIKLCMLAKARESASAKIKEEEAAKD
row,SMILES,inhibition (reported as % activation of signal)
1,Cc1ccc(NC(=O)OCCNC(=O)c2ccncc2)cc1,0.6% (inactive)
2,CC(C)Cc1nc(Cl)c(C#N)c2c1CCC2,3.27% (inactive)
3,COc1ccc(NC(=O)CN(C)C(=O)c2cc(C3CC3)nn2-c2ccccc2)cc1,61.4% (active)
4,CC(=O)NCCc1ccc(S(=O)(=O)N(C)C2CCS(=O)(=O)C2)cc1 (stereo not given),0.81% (inactive)
5,COc1ccc(C(=O)/C=C/c2ccc(-c3ccccc3)cc2)cc1CSCC(=O)O,56% (active)
6,CC1=C(C(=O)N2CCOCC2)CC(CC(=O)NCCCN(C)C)C(=O)N1Cc1ccc(C(C)(C)C)cc1 (stereo not given),2.88% (inactive)
7,O=C(CN1CCN(S(=O)(=O)c2cccc(Cl)c2)CC1)N1CCCCC1,-1.19% (inactive)
8,COc1cc(-c2nnc(NC(=O)CS(=O)(=O)c3ccc(Cl)cc3)o2)cc(OC)c1OC,64.7% (active)
9,O=C(NNc1ccccn1)c1ccc(Cl)nc1,80.7% (active)
10,CC(NC(=O)COc1ccc(-c2ccccc2)cc1)C1CCCO1 (stereo not given),-1.92% (inactive)
11,O=C(COC(=O)CSc1ccccc1)Nc1ccc(F)cc1F,-0.57% (inactive)
12,Cc1cccc(CC(=O)N2CCN=C2SCc2ccc([N+](=O)[O-])cc2)c1,-5.45% (inactive)
13,CN(C)CC(C)(C)CNC(=O)c1cc(Br)cc(Br)c1O,-5.18% (inactive)
14,O=C(NC1(C(F)(F)F)NC(=O)N(Cc2cccnc2)C1=O)c1ccccc1Cl (stereo not given),5.41% (inactive)
15,O=C1CCCC(O)=C1C=NCCc1ccccc1,60.8% (active)
16,C=CC[C@H](CC(=O)NCCO)C(=O)N[C@@H](COC(=O)[C@@H](CC=C)Cc1ccc(F)cc1)Cc1c[nH]c2ccccc12,-10.1% (inactive)
17,COc1ccc(CC(=O)Nc2ccc(-c3nnc(-c4ccccc4)o3)cc2)cc1,63.9% (active)
18,COc1ccc(-c2ccc3c(c2)[C@@H]2C[C@H](N(C)S(=O)(=O)c4ccccc4)[C@H]([C@H](C)O)C(=O)N2CC3)cc1,-4.42% (inactive)
19,Cc1cc(C)c(-c2csc(NC(=O)CCCc3nc4ccccc4c(=O)[nH]3)n2)c(C)c1,-5% (inactive)
20,COc1ccc(CN2C[C@H]3CON(C)[C@H]3C[C@H]2c2ccc(-c3cccc(F)c3)cc2)cc1,-13.2% (inactive)

row,SMILES,inhibition (reported as % activation of signal)
1,CC(C)(C)n1nnc(CCc2nnn(C(C)(C)C)n2)n1,0.1% (inactive)
2,O=C(NC(Cc1ccccc1)C(=O)O)/C(=C\c1ccccc1)NC(=O)c1ccco1 (stereo not given),-3.34% (inactive)
3,CCN(CCn1cccn1)Cc1nc(-c2ccc(C(=O)OC)cc2)no1,-5.27% (inactive)
4,O=C(COC(=O)c1ccncc1)c1ccccc1,-0.53% (inactive)
5,CN(C)CCNC(=O)c1cccc(-c2cnc3c(NC=O)cc(-c4cccc(C(F)(F)F)c4)cn23)c1,-1.67% (inactive)
6,COC(=O)c1ccc(C2NC(=O)NC(C)=C2C(=O)N(C)C)cc1 (stereo not given),0.97% (inactive)
7,COc1ccc(NC(=O)CCn2ccnc2)c(OC)c1,78.8% (active)
8,Cc1ccc2c(CC(=O)NCc3cccs3)coc2c1,7.02% (inactive)
9,COC(=O)Nc1nc2ccc(Sc3ccccc3)cc2[nH]1,23.1% (inactive)
10,CCOc1cc(CN2CCCC(CO)(Cc3ccc(F)cc3F)C2)ccc1OC (stereo not given),60.8% (active)
11,Cc1ccc(C)c(C(O)c2ncc(-c3cccc4ccccc34)[nH]2)c1 (stereo not given),-0.1% (inactive)
12,CCCn1c(C)cc(/C=C(\C#N)C(=O)OCC(=O)Nc2cc(OC)c(OC)c(OC)c2)c1C,-3.49% (inactive)
13,O=C(Nc1nnc(C2COc3ccccc3O2)o1)c1ccc(F)cc1 (stereo not given),2.41% (inactive)
14,COCCCC1CCN(C(=O)C2CCC(=O)N(C3CCCCCC3)C2)CC1 (stereo not given),-2.02% (inactive)
15,N#Cc1ccccc1NC(=O)c1ccc2c(c1)OCO2,2.15% (inactive)
16,O=C(Nc1cccc2cccnc12)c1ccc2sc([C@H]3C[C@H](O)[C@@H](CO)O3)nc2c1,-5.28% (inactive)
17,O=C(c1ccccc1Cl)N(Cc1ccccc1F)N1C(=O)CCCC1=O,1.73% (inactive)
18,Cc1cn([C@H]2C[C@H](O)[C@@H](/C=C/C(=O)NCCCc3ccccc3)O2)c(=O)[nH]c1=O,1% (inactive)
19,COc1ccc2sc(-c3ccc(S(C)(=O)=O)cc3)c(C#Cc3cncn3C)c2c1,-10.4% (inactive)
20,CCN(C(=O)CSc1nnc2ccccn12)C1CCS(=O)(=O)C1 (stereo not given),3.22% (inactive)

row,SMILES,inhibition (reported as % activation of signal)
1,CC(=O)Nc1ccc(Sc2ccccc2C(=O)N2CCCC2)cn1,-0.06% (inactive)
2,C=C(Br)CN1CCN(CC(=C)Br)CC1,1.67% (inactive)
3,CC(C)(C)NC(=O)CSc1nnc(NC(=O)CCc2ccccc2)s1,-0.32% (inactive)
4,O=C(COC(=O)c1ccc(F)cc1F)Nc1ncccn1,67.4% (active)
5,O=C(COC(=O)CSc1nnc(-c2ccc(Cl)cc2)o1)Nc1cc(Cl)cc(Cl)c1,3.58% (inactive)
6,COc1ccc(NC(=O)C2C3C=CC(C3)C2C(=O)NCc2ccccn2)c(OC)c1 (stereo not given),1.26% (inactive)
7,CCC(=O)Nc1ccc(-c2ccc(N3CCCCC3)nn2)cc1,-8.26% (inactive)
8,COc1ccc(-c2[nH][nH]c(=O)c2NC(=O)c2ccc([N+](=O)[O-])cc2)cc1,-19.5% (inactive)
9,O=C(Nc1nnc(SCc2ccccc2Cl)s1)c1cccc([N+](=O)[O-])c1,-4.99% (inactive)
10,O=C(Nc1ccc(Cl)cc1)c1cccc(OC(=S)N2CCOCC2)c1,0.14% (inactive)
11,CCOc1ccccc1-n1c(SCC(=O)N2CCCC2)nnc1-c1ccoc1C,7.56% (inactive)
12,Cc1nn(C)cc1CNC(=O)Nc1ccc(Cl)cc1,-5.06% (inactive)
13,CCN1C(=O)c2cccc3c(N)ccc1c23,51.2% (active)
14,COc1ccc(NC(=O)CN(C)C(=O)c2ccc(COc3ccccc3)o2)cc1,1.54% (inactive)
15,COc1cc(C2C3=C(CCCC3=O)OC3=C2C(=O)CCC3)ccc1OCC(=O)Nc1ccccc1,-1.83% (inactive)
16,Cn1c(Nc2ccc(F)cc2)nc2cc(-c3ccsc3)sc2c1=O,1.88% (inactive)
17,N#Cc1ccccc1CN1C(=O)S/C(=C/c2cccn2-c2cccc(C(=O)O)c2)C1=O,102% (active)
18,NNc1cccc(C=Cc2ccccc2)cc1=O,75.5% (active)
19,Clc1ccc(C2=CSC3=Nc4cccc5cccc(c45)N23)cc1,61.1% (active)
20,Cc1ccc(-n2c(=O)cc(N3CCN(Cc4ccccc4)CC3)[nH]c2=O)cc1,-5.41% (inactive)
